The text below walks through data of PubChem BioAssay (EPA / NIEHS).

Several values for one entry are separate records, joined by “and”; a condition that tells them apart may be missing. Equal entries are not always repeated. Results filed as inconclusive are left out. A structure can be active in one record and inactive in another. Activity calls are given as the source filed them. Rule for the calls: active = hit-call score of the fitted dose curve at least 0.9, where 1 is the maximum; inconclusive = response in the unintended direction; inactive = score below 0.9.

Test [1] addresses human Thyroid hormone Receptor beta (TRb), THRB (gene 7068) (UniProt P10828). In words: ATG_hTRb_XSP1: Attagene TRANS-FACTORIAL Multi-Species (XSP1) HepG2 Assay for human Thyroid hormone Receptor beta (TRb) (AID 2283808). A digest of the protocol: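 Readout is reporter mRNA induction measured by RT-PCR, fluorescent labelling and capillary electrophoresis, fitted upward relative to DMSO. Transiently transfected human HepG2 cells expressing NR-Gal4 chimeras were dosed for 24 h, medium containing 3 nM 6-alpha-fluorotestosterone.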

The target of test [2] is zebrafish Thyroid Hormone Receptor beta (TRb), thrb (gene 30607) (UniProt Q9PVE4). In words: ATG_zfTRb_XSP1: Attagene TRANS-FACTORIAL Multi-Species (XSP1) HepG2 Assay for zebrafish Thyroid Hormone Receptor beta (TRb) (AID 2283809). A digest of the protocol:
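HepG2 cells transiently transfected with multiplexed GAL4-UAS reporter units expressing chimeric zebrafish TRb–Gal4. Dosed 24 h with 3 nM 6-alpha-fluorotestosterone present; reporter mRNA measured by RT-PCR, HpaI digestion and capillary electrophoresis; gain of signal versus DMSO.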

A short description of test [3]: ATG_XTT_Cytotoxicity_XSP1: Cytotoxicity Assessment in the Attagene TRANS-FACTORIAL Multi-Species (XSP1) HepG2 Assay (AID 2283810). A digest of the protocol:
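XTT viability readout taken at 24 hours post-dosing in HepG2 liver cells co-treated with 3 nM 6-alpha-fluorotestosterone. Signal loss relative to DMSO controls reflects cytotoxicity.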

A short description of test [4]: ATG_M_06_XSP2: Attagene TRANS-FACTORIAL Multi-Species (XSP2) HepG2 Assay for M06 Transcription Factor (Internal Marker) (AID 2283811).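 Note: internal background marker reporter mRNA measured by RT-PCR and capillary electrophoresis; hits are increases in signal above the DMSO baseline.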 A digest of the protocol:
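Internal-marker reporter transcript, quantified by RT-PCR, 6-FAM labelling, HpaI digestion and capillary electrophoresis, 24 hours after dosing transfected HepG2 cells with 3 nM 6-alpha-fluorotestosterone and 1.5 nM norgestrel present; DMSO baseline.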

The target in test [5] is GAL4 Transcription Factor (Internal Marker), GAL4 (gene 855828) (UniProt P04386). In words: ATG_GAL4_XSP2: Attagene TRANS-FACTORIAL Multi-Species (XSP2) HepG2 Assay for GAL4 Transcription Factor (Internal Marker) (AID 2283814).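 Note: GAL4 reporter mRNA background control in MRTU transfected cells not a receptor target.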 A digest of the protocol:
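Background-control readout: gain-of-signal fitted against DMSO. After 24 h exposure of transfected HepG2 (MRTU, GAL4-UAS reporters; 3 nM 6-alpha-fluorotestosterone, 1.5 nM norgestrel present), transcripts quantified by RT-PCR and capillary electrophoresis fluorescence.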

In test [6] the target is zebrafish Estrogen Receptor (ER1), esr1 (gene 259252) (UniProt P57717). In words: ATG_zfER1_XSP2: Attagene TRANS-FACTORIAL Multi-Species (XSP2) HepG2 Assay for zebrafish Estrogen Receptor (ER1) (AID 2283816). A digest of the protocol: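 After 24 h compound exposure, RNA from transfected HepG2 cells was reverse-transcribed and reporter transcripts resolved by capillary electrophoresis. The TRANS format reads exogenous zebrafish ER1-Gal4 chimera activity on GAL4-UAS elements; gain of signal against DMSO.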

In test [7] the test system is zebrafish Estrogen Receptor (ER2a), gene 317734. In words: ATG_zfER2a_XSP2: Attagene TRANS-FACTORIAL Multi-Species (XSP2) HepG2 Assay for zebrafish Estrogen Receptor (ER2a) (AID 2283818).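 Note: hits raise reporter mRNA so AC50 reflects activation of zebrafish ER2a.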 A digest of the protocol:
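Multiplexed trans-reporter readout: RT-PCR then capillary electrophoresis of reporter transcripts after 24 h compound treatment. Human HepG2 carries transfected zebrafish ER2a-Gal4 chimera; 3 nM 6-alpha-fluorotestosterone plus 1.5 nM norgestrel present. Induction scored against DMSO.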

The subject of test [8] is turtle Estrogen Receptor (ERa), gene 101933533. In words: ATG_trERa_XSP2: Attagene TRANS-FACTORIAL Multi-Species (XSP2) HepG2 Assay for turtle Estrogen Receptor (ERa) (AID 2283812).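 Note: actives raise reporter signal above DMSO so AC50 reflects agonist activity.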 A digest of the protocol:
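Readout is reporter mRNA quantified by RT-PCR with capillary electrophoresis after 24 h compound exposure, increase relative to DMSO. Uses transiently transfected human HepG2 liver cells carrying a chimeric turtle ERa-Gal4 receptor driving GAL4-UAS reporters.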

Test [9] has as its target Estrogen receptor beta (Homo sapiens) (UniProt Q92731). In words: ATG_hERb_XSP2: Attagene TRANS-FACTORIAL Multi-Species (XSP2) HepG2 Assay for human Estrogen Receptor (ERb) (AID 2283813).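 Note: actives raise reporter mRNA above DMSO so AC50 reflects agonist induction.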 A digest of the protocol:
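Transient TRANS reporter system in HepG2: after 24 h of chemical, RNA is reverse-transcribed, reporter cDNA amplified, FAM-labelled and sized by capillary electrophoresis. Induction of the human ERb-Gal4 reporter is measured relative to DMSO.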

Test [10] concerns the target chicken Estrogen Receptor (ERa), ESR1 (gene 396099) (UniProt P06212). In words: ATG_chERa_XSP2: Attagene TRANS-FACTORIAL Multi-Species (XSP2) HepG2 Assay for chicken Estrogen Receptor (ERa) (AID 2283817).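 Note: actives raise reporter signal above DMSO so AC50 reflects ER activation.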 A digest of the protocol:
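Reporter mRNA induction read by RT-PCR, fluorescent labelling and capillary electrophoresis after 24 h exposure; positive-direction fit against DMSO baseline. HepG2 cells transfected with multiplexed GAL4-UAS units including chicken ERa chimera; medium contained 3 nM 6-alpha-fluorotestosterone plus 1.5 nM norgestrel.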

Estrogen receptor beta (Homo sapiens), sequence (Q92731 whole entry, looked up, the tested form may be a part): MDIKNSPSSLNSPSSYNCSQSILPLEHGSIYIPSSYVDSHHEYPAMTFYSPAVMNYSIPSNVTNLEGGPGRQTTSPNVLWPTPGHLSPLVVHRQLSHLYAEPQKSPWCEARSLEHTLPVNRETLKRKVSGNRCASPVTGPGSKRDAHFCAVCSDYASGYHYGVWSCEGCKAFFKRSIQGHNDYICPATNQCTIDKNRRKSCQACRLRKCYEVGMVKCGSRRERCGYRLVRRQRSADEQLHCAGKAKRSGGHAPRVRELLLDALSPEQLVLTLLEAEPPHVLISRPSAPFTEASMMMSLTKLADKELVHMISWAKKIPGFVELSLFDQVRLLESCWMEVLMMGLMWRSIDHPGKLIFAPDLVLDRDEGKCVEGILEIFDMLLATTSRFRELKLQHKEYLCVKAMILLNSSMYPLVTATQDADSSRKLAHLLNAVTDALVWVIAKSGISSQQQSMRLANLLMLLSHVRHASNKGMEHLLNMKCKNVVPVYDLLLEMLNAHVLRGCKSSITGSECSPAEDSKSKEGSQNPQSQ
chicken Estrogen Receptor (ERa), ESR1 (gene 396099), sequence (P06212 whole entry, looked up, the tested form may be a part): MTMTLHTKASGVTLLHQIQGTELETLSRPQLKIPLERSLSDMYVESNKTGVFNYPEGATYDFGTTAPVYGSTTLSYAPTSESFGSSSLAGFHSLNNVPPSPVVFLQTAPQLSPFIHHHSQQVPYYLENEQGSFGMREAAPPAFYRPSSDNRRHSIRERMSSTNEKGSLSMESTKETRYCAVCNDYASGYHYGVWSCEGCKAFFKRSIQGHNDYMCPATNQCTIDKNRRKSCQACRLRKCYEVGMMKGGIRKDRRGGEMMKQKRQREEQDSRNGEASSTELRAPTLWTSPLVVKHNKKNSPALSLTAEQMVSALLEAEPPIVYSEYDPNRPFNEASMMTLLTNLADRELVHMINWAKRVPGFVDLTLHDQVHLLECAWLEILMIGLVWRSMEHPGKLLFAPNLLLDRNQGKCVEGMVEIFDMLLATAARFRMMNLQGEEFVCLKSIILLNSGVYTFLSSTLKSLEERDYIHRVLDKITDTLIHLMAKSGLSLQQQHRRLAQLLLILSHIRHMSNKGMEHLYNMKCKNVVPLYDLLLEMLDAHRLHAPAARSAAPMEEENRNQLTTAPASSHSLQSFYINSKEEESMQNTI
zebrafish Estrogen Receptor (ER1), esr1 (gene 259252), sequence (P57717 whole entry, looked up, the tested form may be a part): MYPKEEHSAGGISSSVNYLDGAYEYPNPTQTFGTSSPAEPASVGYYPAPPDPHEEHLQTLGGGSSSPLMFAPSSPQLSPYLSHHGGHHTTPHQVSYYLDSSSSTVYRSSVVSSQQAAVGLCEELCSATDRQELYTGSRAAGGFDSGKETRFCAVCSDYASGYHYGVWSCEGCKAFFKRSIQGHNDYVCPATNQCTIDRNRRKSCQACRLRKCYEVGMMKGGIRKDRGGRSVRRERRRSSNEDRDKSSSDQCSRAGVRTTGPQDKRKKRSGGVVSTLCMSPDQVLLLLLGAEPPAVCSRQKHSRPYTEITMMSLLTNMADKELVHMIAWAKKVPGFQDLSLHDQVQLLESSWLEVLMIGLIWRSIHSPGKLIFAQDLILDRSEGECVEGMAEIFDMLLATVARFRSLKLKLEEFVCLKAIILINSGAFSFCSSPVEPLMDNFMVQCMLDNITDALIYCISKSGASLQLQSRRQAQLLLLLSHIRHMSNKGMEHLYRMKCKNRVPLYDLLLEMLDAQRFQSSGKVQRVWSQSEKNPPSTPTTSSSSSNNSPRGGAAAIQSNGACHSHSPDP
GAL4 Transcription Factor (Internal Marker), GAL4 (gene 855828), sequence (P04386 whole entry, looked up, the tested form may be a part): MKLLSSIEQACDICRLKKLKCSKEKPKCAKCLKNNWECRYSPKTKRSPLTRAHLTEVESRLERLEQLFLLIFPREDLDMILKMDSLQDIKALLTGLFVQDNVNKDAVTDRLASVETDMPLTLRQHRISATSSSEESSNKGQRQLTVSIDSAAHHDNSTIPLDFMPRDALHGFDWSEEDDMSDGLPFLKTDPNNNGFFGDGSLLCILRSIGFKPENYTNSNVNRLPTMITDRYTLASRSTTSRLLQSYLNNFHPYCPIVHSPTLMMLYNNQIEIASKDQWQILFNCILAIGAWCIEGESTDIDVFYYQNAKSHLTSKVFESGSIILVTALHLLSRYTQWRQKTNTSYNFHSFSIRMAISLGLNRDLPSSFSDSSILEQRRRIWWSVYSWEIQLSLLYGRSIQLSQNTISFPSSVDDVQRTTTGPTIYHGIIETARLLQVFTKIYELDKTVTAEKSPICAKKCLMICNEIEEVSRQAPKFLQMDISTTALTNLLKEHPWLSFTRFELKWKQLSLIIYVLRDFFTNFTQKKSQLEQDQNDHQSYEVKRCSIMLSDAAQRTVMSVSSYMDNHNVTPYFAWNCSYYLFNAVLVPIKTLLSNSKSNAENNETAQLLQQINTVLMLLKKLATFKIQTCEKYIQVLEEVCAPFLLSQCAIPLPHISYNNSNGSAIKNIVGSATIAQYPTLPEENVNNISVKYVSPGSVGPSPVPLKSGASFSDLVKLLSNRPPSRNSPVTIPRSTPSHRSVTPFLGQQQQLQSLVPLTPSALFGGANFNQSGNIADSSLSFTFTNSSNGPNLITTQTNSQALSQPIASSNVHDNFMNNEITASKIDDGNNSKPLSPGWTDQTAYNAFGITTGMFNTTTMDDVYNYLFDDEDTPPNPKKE
zebrafish Thyroid Hormone Receptor beta (TRb), thrb (gene 30607), sequence (Q9PVE4 whole entry, looked up, the tested form may be a part): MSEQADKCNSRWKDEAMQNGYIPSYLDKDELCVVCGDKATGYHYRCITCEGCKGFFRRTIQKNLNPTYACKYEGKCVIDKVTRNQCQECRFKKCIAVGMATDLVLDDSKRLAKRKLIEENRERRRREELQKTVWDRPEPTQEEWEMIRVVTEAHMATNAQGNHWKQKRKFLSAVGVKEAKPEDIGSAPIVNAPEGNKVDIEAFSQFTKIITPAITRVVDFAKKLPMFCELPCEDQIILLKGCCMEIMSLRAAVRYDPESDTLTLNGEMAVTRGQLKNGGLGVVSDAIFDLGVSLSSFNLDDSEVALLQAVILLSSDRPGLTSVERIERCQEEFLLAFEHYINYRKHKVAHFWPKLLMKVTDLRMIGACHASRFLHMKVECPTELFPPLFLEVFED
human Thyroid hormone Receptor beta (TRb), THRB (gene 7068), sequence (P10828 whole entry, looked up, the tested form may be a part): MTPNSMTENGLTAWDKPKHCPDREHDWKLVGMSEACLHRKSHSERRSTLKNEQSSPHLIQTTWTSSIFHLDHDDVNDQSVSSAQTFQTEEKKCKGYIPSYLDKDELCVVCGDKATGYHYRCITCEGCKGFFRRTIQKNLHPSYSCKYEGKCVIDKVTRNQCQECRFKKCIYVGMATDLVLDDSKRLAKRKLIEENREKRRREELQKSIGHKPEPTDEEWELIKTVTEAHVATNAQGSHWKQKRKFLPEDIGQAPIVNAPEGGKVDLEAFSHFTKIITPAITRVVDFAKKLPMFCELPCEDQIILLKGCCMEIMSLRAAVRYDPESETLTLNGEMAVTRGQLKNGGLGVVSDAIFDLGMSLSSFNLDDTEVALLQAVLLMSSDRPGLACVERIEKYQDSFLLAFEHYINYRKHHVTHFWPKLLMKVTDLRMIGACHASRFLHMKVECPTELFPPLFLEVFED

The AC50 is the concentration giving half of the maximal activity seen. Consider `CCN(CC)CCOc1ccc(C(=C(Cl)c2ccccc2)c2ccccc2)cc1`, for which the figures for the AC50 in [1], in test [2] and in test [3] were 2.02 µM (active), 1.57 µM (active) and 31.4 µM (active), respectively. The molecule was classed as inactive in test [4], in test [5], in [6] and in test [7].
Take `CC(=O)O[C@]1(C(C)=O)CC[C@H]2[C@@H]3C=C(Cl)C4=CC(=O)[C@@H]5C[C@@H]5[C@]4(C)[C@H]3CC[C@@]21C`: the molecule was classed as inactive in test [1], in test [2], in test [3], in test [4], in [6] and in test [7].
As for `Cc1c(C)c2c(c(C)c1O)CCC(C)(COc1ccc(CC3SC(=O)NC3=O)cc1)O2` (stereo not given), the outcome in [4], in test [8], in test [9], in test [6] and in test [10] was inactive.
`CC(=O)[C@@]1(O)CC[C@H]2[C@@H]3CCC4=CC(=O)CC[C@]4(C)[C@H]3CC[C@@]21C`: the AC50 in test [8] was 37.4 µM (active) and 11.9 µM (active); in test [9] it was 100 µM (active); in [10] it was 38.3 µM (active) and 14.9 µM (active); in [7], 65.6 µM (active) and 13.5 µM (active). The molecule was called inactive in [9], in [5] and in test [6].
